# Test results taken from paper PMC8384837, “Expanding the binding specificity for RNA recognition by a PUF domain”.
# Biological target: PUM1 PUF domain R5-HRG (Homo sapiens, UniProt Q14671 828-1176, C1007H;Q1011G)
# Test: yeast three-hybrid, YBZ-1, SC-Leu-His + 0.5 mM 3-AT, 4 days
# Details: tags: N-Gal4 AD-HA kept; label: inside an RPR1-promoter hybrid RNA with tandem MS2 sites; ssRNA
# Method in brief: (§1)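 A centromeric plasmid in strain YBZ-1 co-expressed Pumilio-1 PUF domain libraries, randomized at the three base-contacting residues of each repeat, with matching RNA elements; the strain carries a LexA–MS2 coat fusion and a HIS3 reporter. After four days on SC-Leu (input) or SC-Leu-His + 0.5 mM 3-AT (selection), the repeat regions were PCR-amplified and Illumina-sequenced. The interaction score is the log change in variant frequency from input to selection, using log2 and a pseudocount of 1 where absent.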
row,Sequence,binding signal
1,GGCUAGAACUAGUGGAUCCCCCGGCGCCCGGCGGCUCGAGCCCGGGUAAGUGUUAAUAGUCUGCAUGCCGCCGGGCGCCAUGCCUGCAGGUCGACUCUAGAAAACAUG,3.89 log2 enrichment (interaction score)
2,GGCUAGAACUAGUGGAUCCCCCGGCGCCCGGCGGCUCGAGCCCGGGUAAGUGUCAAUAGUCUGCAUGCCGCCGGGCGCCAUGCCUGCAGGUCGACUCUAGAAAACAUG,1.78 log2 enrichment (interaction score)
3,GGCUAGAACUAGUGGAUCCCCCGGCGCCCGGCGGCUCGAGCCCGGGUAAGUGUAAAUAGUCUGCAUGCCGCCGGGCGCCAUGCCUGCAGGUCGACUCUAGAAAACAUG,0.26 log2 enrichment (interaction score)

# Biological target: PUM1 PUF domain R3-CRP (Homo sapiens, UniProt Q14671 828-1176, Q939P)
# Test: as above
# Details: tags: N-Gal4 AD-HA kept; label: inside an RPR1-promoter hybrid RNA with tandem MS2 sites; ssRNA
# Method in brief: as §1
row,Sequence,binding signal
1,GGCUAGAACUAGUGGAUCCCCCGGCGCCCGGCGGCUCGAGCCCGGGUAAGUGUAAAUAGUCUGCAUGCCGCCGGGCGCCAUGCCUGCAGGUCGACUCUAGAAAACAUG,4.84 log2 enrichment (interaction score)
2,GGCUAGAACUAGUGGAUCCCCCGGCGCCCGGCGGCUCGAGCCCGGGUAAGUGUAAGUAGUCUGCAUGCCGCCGGGCGCCAUGCCUGCAGGUCGACUCUAGAAAACAUG,1.62 log2 enrichment (interaction score)
3,GGCUAGAACUAGUGGAUCCCCCGGCGCCCGGCGGCUCGAGCCCGGGUAAGUGUAAUUAGUCUGCAUGCCGCCGGGCGCCAUGCCUGCAGGUCGACUCUAGAAAACAUG,1.1 log2 enrichment (interaction score)

# Biological target: PUM1 PUF domain R5-RYV (Homo sapiens, UniProt Q14671 828-1176, C1007R;R1008Y;Q1011V)
# Test: as above
# Details: tags: N-Gal4 AD-HA kept; label: inside an RPR1-promoter hybrid RNA with tandem MS2 sites; ssRNA
# Method in brief: as §1
row,Sequence,binding signal
1,GGCUAGAACUAGUGGAUCCCCCGGCGCCCGGCGGCUCGAGCCCGGGUAAGUGUUAAUAGUCUGCAUGCCGCCGGGCGCCAUGCCUGCAGGUCGACUCUAGAAAACAUG,4.93 log2 enrichment (interaction score)
2,GGCUAGAACUAGUGGAUCCCCCGGCGCCCGGCGGCUCGAGCCCGGGUAAGUGUCAAUAGUCUGCAUGCCGCCGGGCGCCAUGCCUGCAGGUCGACUCUAGAAAACAUG,5.29 log2 enrichment (interaction score)
3,GGCUAGAACUAGUGGAUCCCCCGGCGCCCGGCGGCUCGAGCCCGGGUAAGUGUAAAUAGUCUGCAUGCCGCCGGGCGCCAUGCCUGCAGGUCGACUCUAGAAAACAUG,1.83 log2 enrichment (interaction score)
4,GGCUAGAACUAGUGGAUCCCCCGGCGCCCGGCGGCUCGAGCCCGGGUAAGUGUGAAUAGUCUGCAUGCCGCCGGGCGCCAUGCCUGCAGGUCGACUCUAGAAAACAUG,2.35 log2 enrichment (interaction score)
